Drawing on the supplement of paper PMC12819154, “High-throughput peptide-centric local stability assay extends protein–ligand identification to membrane proteins, tissues and bacteria” (Nature Structural & Molecular Biology, 2025), this text covers log2 fold change for 8 targets.
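Also: lysate desalted by size exclusion to strip endogenous ATP, peptide intensities built from DIA-NN precursor signals, and peptides missing any value discarded before comparison.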

Sequence of UniProt P39343 (P39343 whole entry): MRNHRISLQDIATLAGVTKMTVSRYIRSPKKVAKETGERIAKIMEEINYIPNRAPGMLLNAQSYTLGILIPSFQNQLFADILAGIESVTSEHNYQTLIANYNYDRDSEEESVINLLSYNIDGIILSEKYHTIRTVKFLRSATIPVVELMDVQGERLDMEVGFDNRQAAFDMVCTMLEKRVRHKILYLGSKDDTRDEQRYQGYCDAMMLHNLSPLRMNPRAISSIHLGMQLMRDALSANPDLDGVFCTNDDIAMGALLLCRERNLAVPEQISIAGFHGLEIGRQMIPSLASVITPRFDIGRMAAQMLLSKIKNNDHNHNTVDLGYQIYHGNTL
Sequence of UniProt P23883 (P23883 whole entry): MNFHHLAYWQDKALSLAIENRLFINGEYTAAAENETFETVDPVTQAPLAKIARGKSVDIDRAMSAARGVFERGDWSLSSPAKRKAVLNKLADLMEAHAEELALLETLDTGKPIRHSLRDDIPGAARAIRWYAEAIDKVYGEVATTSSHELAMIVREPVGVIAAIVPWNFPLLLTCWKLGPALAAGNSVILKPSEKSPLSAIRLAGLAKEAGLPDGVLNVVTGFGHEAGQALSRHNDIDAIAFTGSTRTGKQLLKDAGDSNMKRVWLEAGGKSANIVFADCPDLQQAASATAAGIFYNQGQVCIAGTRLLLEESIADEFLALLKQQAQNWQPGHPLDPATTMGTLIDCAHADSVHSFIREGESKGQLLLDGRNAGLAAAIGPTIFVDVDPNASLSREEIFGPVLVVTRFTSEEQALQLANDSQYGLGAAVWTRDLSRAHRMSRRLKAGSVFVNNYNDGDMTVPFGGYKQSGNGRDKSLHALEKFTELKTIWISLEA
Sequence of UniProt P23874 (P23874 whole entry): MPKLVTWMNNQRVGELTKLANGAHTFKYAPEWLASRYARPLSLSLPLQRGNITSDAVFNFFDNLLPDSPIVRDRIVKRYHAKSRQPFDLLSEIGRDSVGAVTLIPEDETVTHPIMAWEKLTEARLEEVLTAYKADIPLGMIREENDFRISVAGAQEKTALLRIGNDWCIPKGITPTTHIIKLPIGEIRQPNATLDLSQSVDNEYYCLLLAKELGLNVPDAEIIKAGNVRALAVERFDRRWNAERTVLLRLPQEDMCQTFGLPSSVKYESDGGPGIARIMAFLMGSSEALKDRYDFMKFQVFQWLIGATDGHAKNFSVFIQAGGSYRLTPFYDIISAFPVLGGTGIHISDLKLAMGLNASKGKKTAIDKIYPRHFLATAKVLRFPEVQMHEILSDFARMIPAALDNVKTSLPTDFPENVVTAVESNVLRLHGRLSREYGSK
Sequence of UniProt P21151 (P21151 whole entry): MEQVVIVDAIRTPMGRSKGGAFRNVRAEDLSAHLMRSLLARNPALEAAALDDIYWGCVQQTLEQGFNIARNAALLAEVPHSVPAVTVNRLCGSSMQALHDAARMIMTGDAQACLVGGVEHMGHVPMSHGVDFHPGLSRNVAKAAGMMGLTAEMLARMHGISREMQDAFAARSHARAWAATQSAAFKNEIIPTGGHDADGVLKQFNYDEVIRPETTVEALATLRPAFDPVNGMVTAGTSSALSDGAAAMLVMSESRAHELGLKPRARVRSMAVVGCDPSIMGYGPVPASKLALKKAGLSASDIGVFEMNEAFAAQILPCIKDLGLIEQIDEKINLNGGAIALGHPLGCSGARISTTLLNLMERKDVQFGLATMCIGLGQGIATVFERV
Sequence of UniProt Q46889 (Q46889 whole entry): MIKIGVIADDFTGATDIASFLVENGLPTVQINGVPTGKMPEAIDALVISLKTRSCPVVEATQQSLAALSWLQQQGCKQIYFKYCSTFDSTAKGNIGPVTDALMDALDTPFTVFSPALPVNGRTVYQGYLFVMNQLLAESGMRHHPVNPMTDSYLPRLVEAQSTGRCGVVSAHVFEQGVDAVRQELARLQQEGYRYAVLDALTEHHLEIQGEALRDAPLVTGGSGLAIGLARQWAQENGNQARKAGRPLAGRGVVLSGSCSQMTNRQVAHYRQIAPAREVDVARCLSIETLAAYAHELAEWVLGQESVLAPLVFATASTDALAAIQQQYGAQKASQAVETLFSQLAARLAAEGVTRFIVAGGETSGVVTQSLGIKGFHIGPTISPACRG
Sequence of UniProt P27296 (P27296 whole entry): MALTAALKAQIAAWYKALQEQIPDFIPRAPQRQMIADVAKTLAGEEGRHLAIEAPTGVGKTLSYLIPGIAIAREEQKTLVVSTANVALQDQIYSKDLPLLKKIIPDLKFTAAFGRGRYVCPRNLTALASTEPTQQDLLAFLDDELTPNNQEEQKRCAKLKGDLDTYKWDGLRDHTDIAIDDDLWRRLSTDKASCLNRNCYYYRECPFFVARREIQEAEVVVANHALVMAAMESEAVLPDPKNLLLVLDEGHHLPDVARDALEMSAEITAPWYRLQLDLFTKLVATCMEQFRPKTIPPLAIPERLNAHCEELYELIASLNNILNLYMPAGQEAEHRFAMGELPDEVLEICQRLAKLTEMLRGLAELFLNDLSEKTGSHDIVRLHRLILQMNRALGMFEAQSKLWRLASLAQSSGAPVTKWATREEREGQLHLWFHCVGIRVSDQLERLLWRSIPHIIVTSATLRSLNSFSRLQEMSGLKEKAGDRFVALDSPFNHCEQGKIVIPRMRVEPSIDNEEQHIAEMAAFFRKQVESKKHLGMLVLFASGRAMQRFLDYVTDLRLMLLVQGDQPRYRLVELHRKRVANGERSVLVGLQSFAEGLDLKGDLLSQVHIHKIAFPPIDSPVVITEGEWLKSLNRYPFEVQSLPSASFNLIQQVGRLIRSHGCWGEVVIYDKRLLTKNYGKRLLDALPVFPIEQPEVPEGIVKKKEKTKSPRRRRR
Sequence of UniProt P02919 (P02919 whole entry): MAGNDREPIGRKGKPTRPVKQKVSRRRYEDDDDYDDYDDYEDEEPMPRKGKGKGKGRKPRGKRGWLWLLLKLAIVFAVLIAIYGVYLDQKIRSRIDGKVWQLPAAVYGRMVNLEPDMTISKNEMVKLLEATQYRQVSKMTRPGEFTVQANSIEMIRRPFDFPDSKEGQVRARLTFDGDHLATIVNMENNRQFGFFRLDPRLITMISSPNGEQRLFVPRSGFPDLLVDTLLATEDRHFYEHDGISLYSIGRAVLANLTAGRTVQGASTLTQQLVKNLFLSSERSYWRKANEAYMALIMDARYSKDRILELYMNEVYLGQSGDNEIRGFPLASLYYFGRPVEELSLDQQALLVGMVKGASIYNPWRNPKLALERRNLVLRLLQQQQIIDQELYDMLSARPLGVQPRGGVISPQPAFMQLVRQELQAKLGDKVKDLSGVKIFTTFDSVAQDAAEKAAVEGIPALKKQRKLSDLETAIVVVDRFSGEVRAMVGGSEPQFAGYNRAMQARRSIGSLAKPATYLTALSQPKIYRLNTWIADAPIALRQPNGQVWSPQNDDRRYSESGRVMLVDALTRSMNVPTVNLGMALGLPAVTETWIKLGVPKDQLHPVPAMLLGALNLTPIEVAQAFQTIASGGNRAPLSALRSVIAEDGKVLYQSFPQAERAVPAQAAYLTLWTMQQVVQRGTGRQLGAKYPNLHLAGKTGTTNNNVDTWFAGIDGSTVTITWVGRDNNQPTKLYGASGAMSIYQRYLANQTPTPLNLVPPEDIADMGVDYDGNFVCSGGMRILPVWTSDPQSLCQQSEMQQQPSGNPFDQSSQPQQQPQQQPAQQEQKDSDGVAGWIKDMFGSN

Compound in the test: Nc1ncnc2c1ncn2[C@@H]1O[C@H](COP(=O)(O)OP(=O)(O)OP(=O)(O)O)[C@@H](O)[C@H]1O [adenosine 5'-triphosphate]
Description: log2 fold change of tryptic peptide abundance, ligand vs vehicle (limited proteolysis) (log2 ratio); higher = more trypsin-susceptible (destabilized). The following applies: ligand concentration: 5 mM; sample: E. coli desalted lysate; replicate design: treated before aliquoting. The method, then: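 HT-PELSA: desalted E. coli K-12 BW25113 lysate (with 12 mM MgCl2) incubated with 5 mM ATP (pH 7) or water for 30 min at 25 C, then a 4 min trypsin pulse at 22 C. Peptides were quantified by DIA-MS (4 replicates). Value is the peptide log2 fold change (treated/control); negative = stabilized. Scale: negative = ligand-stabilized region.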
In the case of “UniProt Q46889 (peptide sequence: LQQEGYR, peptide start residue: 188)”, the log2 fold change was -0.564.
With “UniProt P39343 (peptide sequence: IKNNDHNHNTVDLGYQIYHGNTL, peptide start residue: 310)”, the log2 fold change was -0.756.
To “UniProt P23883 (peptide sequence: ALSLAIENR, peptide start residue: 13)” belongs -2.59; to “UniProt P21151 (peptide sequence: ISTTLLNLMERK, peptide start residue: 352)”, 0.834; to “UniProt P24182 (peptide sequence: LMGDKVSAIAAMKK, peptide start residue: 112)”, -1.24.
As for “UniProt P27296 (peptide sequence: SIPHIIVTSATLR, peptide start residue: 451)”, the figure is -2.01; as for “UniProt P23874 (peptide sequence: ISVAGAQEK, peptide start residue: 149)”, -4.86; as for “UniProt P02919 (peptide sequence: SIGSLAK, peptide start residue: 507)”, 0.413.
